Test results published in PubChem BioAssay.
The source made the active and inactive calls. Cut-off read from the data, not from the text of the source, unless noted: active = inhibition above about 80%; inactive = the rest.

Experiments:
[1] = RCMB18 cell growth, single agent and combined, cisplatin and BGB IC40 combos (AID 1671462); settings: RCMB18 medulloblastoma cells, stronger effect = higher value;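 note: cells exposed to compound for four days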
[2] = CRL1545 cell growth, single agent and combined, cisplatin and BGB IC20 combos (AID 1671464); settings: CRL1545 osteosarcoma cells, stronger effect = higher value;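 note: cells exposed to compound for 96 hours before readout; 0% = vehicle DMSO and 100% = high DMSO killing control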
[3] = growth inhibition, single agent or in combination, cell-based, chromothripsis tumors, cisplatin or BGB combos (AID 1671449); settings: LFS_MB_P medulloblastoma cells;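 note: cells exposed for 96 hours; 0% = vehicle DMSO and 100% = killing by high DMSO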
[4] = growth inhibition, single agent and combos, cell-based, chromothripsis tumors, cisplatin or BGB combos (AID 1671450); settings: HDN33 neuroblastoma cells, stronger effect = higher value;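 note: cells exposed to compound for four days; 0% = vehicle DMSO and 100% = cell killing by high DMSO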
[5] = growth inhibition, single agents and combos, ICB984, cell-based, cisplatin or BGB combos, synergistic combos for chromothripsis tumors (AID 1671451; call rule not given here;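 note: cells exposed for 96 hours before readout; 0% = vehicle DMSO and 100% = killing by high DMSO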); settings: ICB984 medulloblastoma cells, drug combinations, stronger effect = higher value
[6] = growth inhibition, single agents and combos, LFS_MB_1R, cell-based, cisplatin or BGB combos, synergistic combos for chromothripsis tumors (AID 1671452); settings: LFS_MB_1R medulloblastoma cells, stronger effect = higher value;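 note: cells exposed for 96 hours before readout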
[7] = growth inhibition, single agents and combos, HTB85, cell-based, BGB or cisplatin IC20 combos, synergistic combos for chromothripsis tumors (AID 1671453); settings: HTB85 osteosarcoma cells, drug combinations, stronger effect = higher value;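 note: cells exposed for 96 hours before readout; 0% = vehicle DMSO and 100% = high DMSO killing control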
[8] = growth inhibition, single agents and combos, CRL2098, cell-based, BGB or cisplatin IC20 combos, synergistic combos for chromothripsis tumors (AID 1671454); settings: CRL2098 osteosarcoma cells, drug combinations, stronger effect = higher value;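 note: cells exposed for 96 h before readout; 0% = vehicle DMSO and 100% = killing by high DMSO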
[9] = growth inhibition, single agents and combos, HD-MB03, cell-based, BGB or cisplatin IC20 combos, synergistic combos for chromothripsis tumors (AID 1671455; in the data active = inhibition above about 83%;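 note: 0% = vehicle DMSO and 100% = high DMSO as cytotoxic control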); settings: HD-MB03 medulloblastoma cells, stronger effect = higher value
[10] = growth inhibition, single agents and combos, UWB1.289, cell-based, BGB or cisplatin combos, synergistic combos for chromothripsis tumors (AID 1671456); settings: UWB1.289 ovarian carcinoma cells, stronger effect = higher value;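 note: cells exposed to compound for four days; 0% = vehicle DMSO and 100% = killing by high DMSO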
[11] = growth inhibition, single agents and combos, LFS_MB_2R, cell-based, cisplatin combos, synergistic combos for chromothripsis tumors (AID 1671457); settings: LFS_MB_2R medulloblastoma cells, stronger effect = higher value;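 note: cells exposed to compound for four days before readout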
[12] = growth inhibition, MDA-MB-436, cell-based, BGB or cisplatin combos, synergistic combos for chromothripsis tumors (AID 1671458; call rule not given here;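 note: cells exposed for 96 hours; 0% = vehicle DMSO and 100% = killing by high DMSO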); settings: MDA-MB-436 breast carcinoma growth inhibition, drug combinations, stronger effect = higher value
[13] = UWB1.289_BRCA1 ovarian cancer growth, cell-based, BGB or cisplatin combinations (AID 1671459); settings: UWB1.289 BRCA1 ovarian carcinoma, drug combinations, stronger effect = higher value
[14] = drug combination toxicity in non-malignant astrocytes – cell-based, BGB or cisplatin IC20 combos, cytotoxicity control for chromothriptic childhood tumor combination screen (AID 1671460); settings: Human astrocytes, viability inhibition, drug combinations, at 0.5 µM, stronger effect = higher value;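 note: cells exposed to compounds for 96 hours before viability readout; 0% = vehicle and 100% = killing control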
[15] = BT084 cell growth, single and combined drugs, ICGC_MB145, cisplatin and BGB IC40 combos (AID 1671461); settings: BT084 medulloblastoma cells, drug combinations, stronger effect = higher value;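 note: cells exposed to drugs for 96 hours; 0% = vehicle DMSO and 100% = high DMSO full killing control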
[16] = measured here: BGB IC40 combination, at 0.05 µM
[17] = measured here: combination with cisplatin, at 0.5 µM
[18] = measured here: with BGB IC20 combination, at 0.5 µM
[19] = measured here: with cisplatin IC20 combination, at 0.5 µM
[20] = measured here: combination with BGB IC40, at 0.05 µM
[21] = measured here: combination with cisplatin, at 5 µM

## CC(=O)C1(O)Cc2c(O)c3c(c(O)c2C(OC2CC(N)C(O)C(C)O2)C1)C(=O)c1ccccc1C3=O (stereo unspecified)
[1]; [16]
  inhibition: 34.7%
[1]; [17]
  inhibition: 76.4%
[1]; single agent, at 5 µM
  inhibition: 94.4%
[2]; at 0.5 µM
  inhibition: 99.1% (active)
[2]; [18]
  inhibition: 98.7%
[2]; [19]
  inhibition: 99.3%
[2]; single agent, at 0.05 µM
  inhibition: 99.4%
[2]; single agent, at 5 µM
  inhibition: 99.9%

## Cn1cc(-c2cnn3c(N)c(Br)c([C@H]4CCCNC4)nc23)cn1
[3]; at 0.5 µM, stronger effect = higher value
  inhibition: 20.2% (inactive)
[3]; measured here: combination with BGB IC20, at 0.005 µM
  inhibition: -7.68%
[3]; measured here: combination with BGB IC40, at 0.005 µM
  inhibition: 93.8%
[3]; [20]
  inhibition: 11.8%
[3]; measured here: combination with cisplatin, at 0.5 µM, stronger effect = higher value
  inhibition: 10.2%
[3]; measured here: combination with cisplatin, at 5 µM, stronger effect = higher value
  inhibition: -24.2%
[4]; BGB combo, at 5 µM
  inhibition: 73.2%
[4]; at 0.5 µM
  inhibition: 22.3% (inactive)
[4]; cisplatin combo, at 5 µM
  inhibition: 83.7%
[4]; [18]
  inhibition: 9.52%
[4]; [19]
  inhibition: 28.6%
[4]; single agent, at 5 µM
  inhibition: 88.5%
[5]; BGB IC20 combo, at 0.005 µM
  inhibition: -13.9%
[5]; BGB IC40 combo, at 0.005 µM
  inhibition: -26.3%
[5]; BGB IC40 combo, at 0.05 µM
  inhibition: -14.6%
[5]; at 0.5 µM
  inhibition: -16.3% (inactive)
[5]; cisplatin combo, at 0.05 µM
  inhibition: -20.5%
[5]; cisplatin combo, at 0.5 µM
  inhibition: -27.1%
[5]; cisplatin combo, at 5 µM
  inhibition: -5.82%
[5]; measured here: 5 uM single agent, at 5 µM
  inhibition: -16.1%
[6]; at 0.5 µM
  inhibition: 2.92% (inactive)
[6]; [20]
  inhibition: -16.9%
[6]; [17]
  inhibition: 5.45%
[6]; [21]
  inhibition: -19.5%
[7]; at 0.5 µM
  inhibition: -14.3% (inactive)
[7]; measured here: with BGB IC20, at 0.5 µM
  inhibition: 4.42%
[7]; measured here: with BGB IC20, at 5 µM
  inhibition: 66.4%
[7]; measured here: with cisplatin IC20, at 0.5 µM
  inhibition: -18.4%
[7]; measured here: with cisplatin IC20, at 5 µM
  inhibition: 80.6%
[7]; single agent, at 5 µM
  inhibition: 52.9%
[8]; at 0.5 µM
  inhibition: -2.8% (inactive)
[8]; measured here: combination with BGB at IC20, at 0.5 µM
  inhibition: -24%
[8]; measured here: combination with cisplatin at IC20, at 0.5 µM
  inhibition: -3.06%
[9]; at 0.5 µM
  inhibition: 6.2% (inactive)
[9]; measured here: combo with BGB at IC20, at 0.5 µM
  inhibition: 2.25%
[9]; measured here: combo with cisplatin at IC20, at 0.5 µM
  inhibition: 17.7%
[10]; at 0.5 µM
  inhibition: 28.5% (inactive)
[10]; measured here: inhibition with BGB combination, at 0.05 µM
  inhibition: -6.38%
[10]; measured here: inhibition with cisplatin combination, at 0.05 µM
  inhibition: -4.25%
[11]; at 0.5 µM
  inhibition: -5.31% (inactive)
[11]; [17]
  inhibition: -14.4%
[11]; [21]
  inhibition: -6.17%
[12]; at 0.5 µM
  inhibition: 29.3% (inactive)
[12]; measured here: BGB combination, at 0.5 µM
  inhibition: 21.8%
[12]; measured here: BGB combination, at 5 µM
  inhibition: 53.4%
[12]; measured here: cisplatin combination, at 0.5 µM
  inhibition: 36.8%
[12]; measured here: cisplatin combination, at 5 µM
  inhibition: 73.3%
[13]; BGB combination, concentration series, at 5 µM
  inhibition: 103%
[13]; at 0.5 µM
  inhibition: 7.13% (inactive)
[13]; cisplatin combination, concentration series, at 5 µM
  inhibition: 119%
[14]
  inhibition: -19% (inactive)
[14]; measured here: combo with BGB IC20
  inhibition: -17.5%
[14]; measured here: combo with cisplatin IC20
  inhibition: -30.9%
[15]; at 0.5 µM
  inhibition: 11% (inactive)
[15]; cisplatin combination, at 0.5 µM
  inhibition: 16.1%
[15]; cisplatin combination, at 5 µM
  inhibition: -105%
[15]; measured here: BGB IC40 combination 0.05 uM, at 0.05 µM
  inhibition: 5.34%
[15]; single agent, at 5 µM
  inhibition: 34.7%
[1]; at 0.5 µM
  inhibition: 4.28% (inactive)
[1]; cisplatin combo, at 5 µM
  inhibition: 22.7%
[1]; [16]
  inhibition: -33.2%
[1]; [17]
  inhibition: -3.81%
[1]; single agent, at 5 µM
  inhibition: 47.3%
[2]; at 0.5 µM
  inhibition: 79.7% (inactive)
[2]; [18]
  inhibition: 73.9%
[2]; [19]
  inhibition: 82.3%
[2]; single agent, at 0.05 µM
  inhibition: 19%
[2]; single agent, at 5 µM
  inhibition: 92.3%
